RE007 growth inh = less growth of the S. pombe RE007 Vpr strain; Potency, µM (series often up to 92.2 µM), without a hit: at the top dose activity change, negative = less growth, usual class: inhibitors; 360,000 tested, 0.21% active; AID 651644; S. pombe RE007 Vpr strain, BacTiter-Glo ATP luminescence, 24 h; active = well fitted falling curve with a large enough effect; inconclusive = small, poorly fitted or top-dose-only effect; inactive = no such curve, though single readings can be large or run the other way; also: potency is read from the fitted curve at half-maximal effect; % is scaled to controls: 0 for no effect and ±100 for the full control effect; nearly all actives have a fitted effect of over 50% in size
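Fission yeast strain RE007, carrying one chromosomally integrated HIV-1 vpr copy, was seeded at OD 0.01 in PMG+AL medium with 23 nL pinned compound. After 24 h at 30 °C and 99% humidity, viability was read by BacTiter-Glo luminescence.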
CHX counter = affects cycloheximide protein synthesis inhibition readout, counter-screen | cell reporter, cycloheximide protein synthesis inhibition counterscreen | max response, % | 300,000 tested, 12% active | AID 2314; in the data active = max response mostly above about 13%, no sharp cut-off; inactive = mostly below about 14%; also: read at 38.3 µM for the half of the compounds with a filed dose; 0% is about no effect
Giardia FBPA inh = blocks Giardia fructose-bisphosphate aldolase activity | A8B2U2 | purified Giardia FBPA | Potency, µM (titrated, usually from 59.6 µM), inactives show top-dose activity, negative = inhibition, usual class: inhibitors | 290,000 tested, 0.71% active; also: potency is read from the fitted curve at half-maximal effect; % is scaled to controls: 0 for no effect and ±100 for the full control effect; nearly all actives have a fitted effect of over 55% in size
Target sequence (A8B2U2 whole entry, looked up): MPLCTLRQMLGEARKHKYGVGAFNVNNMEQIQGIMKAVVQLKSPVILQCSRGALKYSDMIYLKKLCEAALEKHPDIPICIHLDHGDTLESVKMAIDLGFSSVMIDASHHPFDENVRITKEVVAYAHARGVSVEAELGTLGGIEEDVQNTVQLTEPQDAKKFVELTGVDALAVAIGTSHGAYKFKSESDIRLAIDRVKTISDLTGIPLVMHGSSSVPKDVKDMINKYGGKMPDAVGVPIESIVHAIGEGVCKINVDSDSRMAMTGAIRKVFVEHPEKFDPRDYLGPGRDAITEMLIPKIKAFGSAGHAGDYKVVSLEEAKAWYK
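40 nM FBPA preincubated 10 min at RT with compound (up to 57.5 uM final), then substrate plus GAPDH/TPI/NAD/arsenate coupling and diaphorase/resazurin added. Fluorescence read after 20 min at RT, 525/598 nm.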
LmPK inh = inhibitors of Leishmania mexicana pyruvate kinase. AID 1721. Q27686. purified LmPK, Kinase-Glo ATP luminescence, 1 h. 290,000 tested, 0.37% active. Potency, µM (series often up to 57.5 µM), for inactives: at the top dose activity change, negative = inhibition, hits mostly inhibitors; also: potency is read from the fitted curve at half-maximal effect; % is scaled to controls: 0 for no effect and ±100 for the full control effect
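qHTS format; LmPK 0.1 nM; substrates PEP 0.5 mM and ADP 0.1 mM. One-hour room-temperature incubation, then coupled luciferase luminescence; 0.5 nM enzyme wells mark activation.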
TbPYK inhibitor = T. brucei pyruvate kinase inhibition. Q57TT1. TbPYK enzyme, Kinase-Glo Plus ATP luminescence, 45 min. Potency, µM (doses to about 76.8 µM), for the others: top-dose activity, negative = inhibition, most hits filed as inhibitors. 410,000 tested, 0.12% active; also: potency is read from the fitted curve at half-maximal effect; % is scaled to controls: 0 for no effect and ±100 for the full control effect; nearly all actives have a fitted effect of over 50% in size
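Assay buffer: 50 mM TEA pH 7.2, 100 mM KCl, 10 mM MgCl2, 0.05% BSA, 0.01% Tween-20. Pyruvate kinase from T. brucei plus substrate met compound, then ADP (130 uM final). Luminescence was read post 45 min RT.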
Shiga inhibitor = inhibitors of Shiga toxin in Vero cells | Vero cells, Shiga toxin protein synthesis inhibition reporter | inhibition, % at 38.7 µM | 290,000 tested, 9.2% active | AID 2315; in the data active = inhibition mostly above about 28%, no sharp cut-off; inactive = mostly below about 43%; also: 0% is about no effect
Starred values were filed as active, the others as inactive; u = inconclusive; x = not tested or not shown; [ ] = dose if it differs, or a comment. Only a selection was taken, and hits are over-represented in it overall. Unless noted, calls follow the shape of the dose curve; as a rule, active = well fitted curve in the direction sought with a large enough effect; inconclusive = small, poorly fitted or top-dose-only effect, or another doubt; inactive = no such curve, though single readings can be large; an effect the other way counts as inactive or inconclusive.

SMILES | RE007 growth inh | CHX counter | Giardia FBPA inh | LmPK inh | TbPYK inhibitor | Shiga inhibitor
O=C(N/N=C/c1ccc2c(c1)OCO2)c1cccc(NC(=O)c2ccccc2Cl)c1 | 10% | 12 | 2% | 0% | 2% | 48*
Oc1ccccc1-c1cc(-c2cccc(F)c2)n[nH]1 | u | 37* | 1% | -18% | 1% | 122*
O=C1NC(=O)C(Cc2ccc(O)cc2)N1 (stereo unspecified) | -2% | x | x | x | 1% | x
COc1cc(OC)cc(C(=O)N[C@H](C(=O)NC2CCCc3ccccc32)C(C)C)c1 (stereo partly specified) | 2% | x | x | x | 9% | x
O=C(Cc1ccccc1Cl)N/N=C/c1cccnc1 | 1% | 1 | x | -5% | -3% | -25
CCOc1ccc(S(=O)(=O)N2Cc3ccccc3CC2C(=O)Nc2ccc(NC(C)=O)cc2)cc1 (stereo unspecified) | x | x | x | x | 0% | x
COc1ccccc1NC(=O)CSc1nnc(-c2ccccn2)o1 | -7% | -2 | -6% | 0% | 2% | 29
O=C1NC2(CCCCC2)C(=O)N1/N=C/c1ccc(O)cc1O | -14% | 38* | 1% | 9% | u | 53*
FC(F)(F)c1ccc(NCCc2ccccc2)nc1 | 5% | 14* | 0% | -3% | 1% | 19
C#CCOCCOCCOCCNc1nc(N2CCN(C(=O)[C@H](CC(N)=O)n3cc(C(N)[C@@H](C)CC)nn3)CC2)nc(N2CCN(C(=O)[C@H](CCC(=O)O)n3cc([C@@H](N)CCCCN)nn3)CC2)n1 (stereo partly specified) | 3% | x | x | x | 0% | x
Cn1ccc(C(=O)Oc2ccc(C(=O)Nc3ccc(F)cc3F)cc2)n1 | 0% | 26* | -3% | -21% | -1% | 53
COc1ccc(OC)c(N2C(=O)/C(=C/c3ccco3)C(=O)NC2=S)c1 | -2% | -5 | u | -13% | u | -2
O=C(CSc1nc(O)c(C2CCCCC2)c(=O)[nH]1)NCC1CCCO1 (stereo unspecified) | 15% | 29* | -5% | -2% | -1% | 66*
O=S(=O)(c1ccc(Nc2ccc(-c3ccc4c(c3)OCCO4)nn2)cc1)N1CCCC1 | 6% | 54* | 2% | 2% | 3% | 35
CC(=O)Nc1ccccc1NC(=O)C/C(C)=N/NC(=O)C1CCCCC1 | 10% | 15 | 3% | -3% | 4% | 2
Cc1cc(C)c(NC(=O)CN2C(=O)CCSc3ccc(S(=O)(=O)N4CCCC4)cc32)c(C)c1 | x | x | x | x | -5% | x
COc1ccccc1C(=O)Oc1ccc(C(C)C)cc1 | 7% | 35* | -2% | -4% | -4% | 84*
COc1ccc(C(=O)/C=C/Nc2cc(C)on2)c(OC)c1 | u | 25* | 8% | -5% | -4% | 65
O=C(NCc1cccnc1)c1ccc(S(=O)(=O)Nc2ccccc2)cc1 | 9% | x | x | x | 2% | x
COCCCN1C(=O)C(CC(=O)NCCN2CCOCC2)CC(C(=O)N2CCOCC2)=C1C (stereo unspecified) | -5% | x | x | x | 6% | x
O=C(CS(=O)(=O)c1ccccc1)c1ccc2c(c1)OCCO2 | 17% | 45* | 1% | 13µM* | 6% | 58*
Cc1oc2ccccc2c1-c1cn2c(n1)SCC2 | 8% | 11* | 0% | -2% | -5% | 24
CC(C)(C)c1cc(C(=O)N/N=C/c2ccc(-c3ccccc3[N+](=O)[O-])o2)n[nH]1 | 2% | 26* | x | 11% | -15% | 45
CCN(CCn1cccn1)C(=O)c1ccc2nc(Cc3ccc(OC)cc3)oc2c1 | -11% | 23* | 14% | 3% | -6% | 56
CC(=O)c1ccc2c(c1)C1C=CCC1C(C(=O)O)N2 (stereo unspecified) | -1% | 5 | 0% | -20% | -20% | -2
SMILES | RE007 growth inh | CHX counter | Giardia FBPA inh | LmPK inh | TbPYK inhibitor | Shiga inhibitor
O=C(/C(=C/c1ccc(Cl)cc1)c1nc2ccccc2[nH]1)c1ccccc1 | -4% | 37* | -1% | 3% | 3% | 41*
c1ccc(-c2nc(-c3cccc4ccccc34)c(NC3CCCCC3)o2)cc1 | x | x | 2% | x | x | x
COC(OC)c1ccnc(-c2ccc(OC(=O)c3ccccc3)cc2)n1 | 0% | 27 | 0% | 8% | 4% | 43
COc1cccc(C(=O)Nc2ccccc2F)c1 | -3% | 30* | -3% | -29% | -3% | 98*
CC(C)[C@H](NC(=O)c1ccccc1)C(=O)OCC(=O)Nc1ccc2c(c1)OCCO2 | -4% | 6 | 0% | 4% | -5% | -5
COc1cc(/C=C/c2nc3ccccc3c(=O)[nH]2)cc(Cl)c1O | 8% | -3 | -30% | 7% | 4% | 25
Cc1c(-c2ccc(Br)cc2)nc2ccccn12 | u | 29* | -7% | u | 0% | 49*
FC(F)(F)c1cccc(N2CCNCC2)c1 | x | -8 | -11% | 2% | x | 11
COc1ccc(CNCc2ccc(C(F)(F)F)cc2)cc1OC | -20% | -3 | -15% | 0% | -11% | -5
CCN(CC)C(=O)Oc1ccc2oc(=O)cc(-c3cc4cccc(OC)c4o3)c2c1 | 12% | -5 | 14% | 4% | 0% | -1
O=C(Cc1cccs1)Nc1nnc(-c2ccccc2)s1 | 6% | 19 | 4% | 3% | 0% | 93
O=C(NC(=S)Nc1ccccc1Br)c1ccc2c(c1)OCO2 | 2% | 31* | x | 6% | 2% | 60*
O=C(c1ccccc1)c1cc(Cl)ccc1N1C(=O)C=CC1=O | 25µM* | 3 | u | u | 4.5µM* | -2
CCOc1ccc(/C=N/NC(=O)c2ccoc2C)cc1OC | -10% | 79* | -12% | -23% | -21% | 77*
COc1cccc(NC(=O)c2oc3ccc(S(=O)(=O)N(C)C4CCCCC4)cc3c2C)c1 | x | x | x | x | 3% | x
COC(=O)/C(=C\C(=O)c1ccccc1)Nc1ccc(OC)cc1 | u | 50* | -23% | 1% | -3% | 58*
COC(=O)c1ccc(Cl)cc1NC(=O)N1CCCn2nc(C)cc21 | x | x | x | x | 1% | x
COC(=O)C(C(=O)OC)c1ccc(NC(=O)c2cccc(Cl)c2)cc1 | 4% | -1 | -1% | 1% | -19% | 3
CCN1C(=S)SC(=O)C1=C1C=C(C)N(CCO)C(C)=C1 | 15% | 71* | -24% | 5% | 6% | 125*
COc1cccc(CN2CCC2(C)C(=O)Nc2cccc3cccnc23)c1OC (stereo unspecified) | 3%[18.4 µM] | x | x | x | 4% | x
O=C(CN1C(=O)c2ccccc2S1(=O)=O)NCCSCc1ccccc1Cl | 1% | 13* | 7% | -2% | 4% | 27
Cc1ccc(S(=O)(=O)N2C[C@H]3[C@H]4C(=O)N(Cc5ccccc5)C(=O)[C@H]4CC(=O)[C@H]3[C@@H]2c2ccccc2)cc1 | 5% | x | x | x | -1% | x
O=C(CSc1ccccn1)Nc1ccccc1F | -5% | 11 | 0% | -4% | 1% | 7
CNc1cc(-c2cccc(N(C)C)c2)ncn1 | -21%[18.4 µM] | x | x | x | -3% | x
Cc1ccc(SC(C)c2nc(-c3ccccc3)no2)cc1 (stereo unspecified) | 0% | 23* | 3% | -1% | 4% | 44

Screening data as filed in PubChem BioAssay.
